Source: PubChem BioAssay (The Scripps Research Institute Molecular Screening Center)
Rows were chosen to be rich in hits. Some 1.1% of all compounds tested hit in one or more screens of this group.
HTR5A inv ag = inverse agonist of human HTR5A in OPRM1-OPRD1 counter-screen; P47898; HTR5A cell line, luminescence, inverse agonism; inhibition, % at 9.3 µM; 340,000 tested, 0.083% active; in the data active = inhibition mostly above about 23%, no sharp cut-off; inactive = mostly below about 18%;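 note: 0% = cells with DMSO and 100% = no-cell wells with DMSO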
MOR-DOR inv ag = mu-delta opioid heterodimer inverse agonism; P35372+P41143; cell-based MOR-DOR heterodimer luminescence; inhibition, % at 9.3 µM; 340,000 tested, 0.21% active; AID 504357; in the data active = inhibition above about 22%, passing the limit was not always enough;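 note: 0% = cells with DMSO and 100% = wells without cells with DMSO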
OPRM1-OPRD1 ag = OPRM1-OPRD1 heterodimerization agonism. P35372+P41143. cells, luminescence. activation, % at 9.3 µM. 340,000 tested, 0.3% active. AID 504326; in the data active = activation above about 18%;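 note: 0% = vehicle-treated cells and 100% = reference agonist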
HTR5A ag ctr = activates human HTR5A in OPRM1-OPRD1 agonist counter-screen; HTR5A agonist assay, luminescence, cell-based; activation, % at 9.3 µM; 340,000 tested, 0.61% active; in the data active = activation mostly above about 9.5%, no sharp cut-off; inactive = mostly below about 7.6%;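 note: 0% = cells with vehicle only and 100% = reference agonist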
Active calls of the source: *.

CCC(CC)C(=O)c1c[nH]c(C(=O)NCc2ccccn2)c1 was read as HTR5A inv ag -23, MOR-DOR inv ag -5, OPRM1-OPRD1 ag 1 and HTR5A ag ctr 9.1*.
Cc1ccc(CN2C(=O)C(C)Nc3ncnc(N4CCN(c5ccccn5)CC4)c32)cc1 (configuration not stated) was read as HTR5A inv ag 56*, MOR-DOR inv ag 55*, OPRM1-OPRD1 ag -12 and HTR5A ag ctr -17.
O=C(NC1CC1)c1cccc(NC(=O)c2cn3ccccc3n2)c1 was read as HTR5A inv ag -9, MOR-DOR inv ag 20, OPRM1-OPRD1 ag -5 and HTR5A ag ctr 13*.
For COc1ccc(Cc2nc3ccc(C(=O)NCCn4ccnc4C)cc3o2)cc1OC the results were HTR5A inv ag 1, MOR-DOR inv ag 10, OPRM1-OPRD1 ag -2 and HTR5A ag ctr 2.
Screening COc1ccc(/C(C)=N/NS(=O)(=O)c2cc(C)ccc2C)c(OC)c1 returned HTR5A inv ag -38, MOR-DOR inv ag -17, OPRM1-OPRD1 ag 3 and HTR5A ag ctr 13*.
For Cc1cccc(-c2cc(C(=O)Nc3ccncc3)c3ccccc3n2)c1 the results were HTR5A inv ag -43, MOR-DOR inv ag -118, OPRM1-OPRD1 ag 21* and HTR5A ag ctr 12*.
Screening COC(=O)C[C@H]1c2ccccc2S(=O)(=O)N1C(C)C returned HTR5A inv ag 14, MOR-DOR inv ag 11, OPRM1-OPRD1 ag -2 and HTR5A ag ctr 6.
Screening O=C1Nc2ccccc2/C1=N/N=C/c1cccc(O)c1 returned HTR5A inv ag 19, MOR-DOR inv ag 5, OPRM1-OPRD1 ag -1 and HTR5A ag ctr 3.
`Cc1ccc(C)c(N(CC(=O)NCCC2=CCCCC2)S(C)(=O)=O)c1` gave HTR5A inv ag 2, MOR-DOR inv ag 2, OPRM1-OPRD1 ag 0 and HTR5A ag ctr 3.
`Cc1cc(=O)oc2cc(OC(C)C)ccc12` gave HTR5A inv ag -7, MOR-DOR inv ag 9, OPRM1-OPRD1 ag -2 and HTR5A ag ctr 1.
`CCNC(=O)C1CC(=O)N(Cc2ccc3c(c2)OCO3)C(=Nc2ccc(OCC)cc2)S1` (configuration not stated) gave HTR5A inv ag -6, MOR-DOR inv ag 2, OPRM1-OPRD1 ag 0 and HTR5A ag ctr 9.0*.
For Cc1cc(C(=O)NNc2ccccc2F)no1 the results were HTR5A inv ag -38, MOR-DOR inv ag 20, OPRM1-OPRD1 ag -4 and HTR5A ag ctr -3.
Screening Cc1ccc(Nc2nc(N)nc(CCl)n2)c(C)c1 returned HTR5A inv ag -27, MOR-DOR inv ag -300, OPRM1-OPRD1 ag 61* and HTR5A ag ctr 63*.
For CC(=O)Nc1sc(N/N=C/c2ccccc2)nc1-c1ccc(C)cc1 the results were HTR5A inv ag 4, MOR-DOR inv ag -3, OPRM1-OPRD1 ag 1 and HTR5A ag ctr 13*.
Screening NS(=O)(=O)c1ccc(NC2=CC(=O)C(=O)c3ccccc32)cc1 returned HTR5A inv ag -36, MOR-DOR inv ag -39, OPRM1-OPRD1 ag 8 and HTR5A ag ctr 9.6*.
CCN1C(N(C)CCc2c[nH]c3ccccc23)=N[C@@H](c2cccc(C(F)(F)F)c2)C(C(=O)OC)=C1C was read as HTR5A inv ag -66, MOR-DOR inv ag -19, OPRM1-OPRD1 ag 3 and HTR5A ag ctr 22*.
Screening Cc1ccc(-n2c(=O)c3ccc(C(=O)NCc4ccco4)cc3n(Cc3ccccc3C#N)c2=O)cc1 returned HTR5A inv ag 37*, MOR-DOR inv ag 35*, OPRM1-OPRD1 ag -7 and HTR5A ag ctr -10.
For Cc1ccc2c(c1)/C(=C/c1ccccc1C)C(=O)N2 the results were HTR5A inv ag -6, MOR-DOR inv ag -30, OPRM1-OPRD1 ag 6 and HTR5A ag ctr 2.
`COc1ccc(N(C(=O)CCl)C(C(=O)NC2CCCCC2)c2cccnc2)cc1` (configuration not stated) gave HTR5A inv ag -12, MOR-DOR inv ag 3, OPRM1-OPRD1 ag 0 and HTR5A ag ctr 4.
`Cc1c(Nc2cc(Cl)c3nonc3c2[N+](=O)[O-])c(=O)n(-c2ccccc2)n1C` gave HTR5A inv ag 33*, MOR-DOR inv ag 46*, OPRM1-OPRD1 ag -9 and HTR5A ag ctr -13.
Screening CCN(CCCNC(=O)C1CCN(S(=O)(=O)c2cnc[nH]2)CC1)c1cccc(C)c1 returned HTR5A inv ag -8, MOR-DOR inv ag -1, OPRM1-OPRD1 ag 0 and HTR5A ag ctr 11*.
For CC1OC(CC(=O)O)CC2=C1C(=O)c1c(O)cccc1C2=O (configuration not stated) the results were HTR5A inv ag 21, MOR-DOR inv ag -130, OPRM1-OPRD1 ag 30* and HTR5A ag ctr -5.
CN(C)CCCN(C(=O)c1ccc2c(c1)CCCC2)c1nc2c(F)cccc2s1 was read as HTR5A inv ag -15, MOR-DOR inv ag -28, OPRM1-OPRD1 ag 5 and HTR5A ag ctr 4.
For O=C(CC1C(=O)NCCN1Cc1cccc(Oc2ccccc2)c1)NCCn1cccn1 (configuration not stated) the results were HTR5A inv ag 1, MOR-DOR inv ag -6, OPRM1-OPRD1 ag 1 and HTR5A ag ctr 2.
Screening c1ccc2c(CC3=NCCN3)cccc2c1 returned HTR5A inv ag -13, MOR-DOR inv ag 3, OPRM1-OPRD1 ag -1 and HTR5A ag ctr 4.
For Nc1cc(S(=O)(=O)C(F)(F)F)ccc1C(=O)O the results were HTR5A inv ag -44, MOR-DOR inv ag 0, OPRM1-OPRD1 ag 0 and HTR5A ag ctr 12*.
For Cc1ccc(C(C)C)c(OCC(O)CN(C)Cc2ccccc2)c1 (configuration not stated) the results were HTR5A inv ag -44, MOR-DOR inv ag -25, OPRM1-OPRD1 ag 6 and HTR5A ag ctr 12*.
Screening Cc1cc(C(=O)NNC(=O)c2ccc(Cl)cc2)c2ccccc2n1 returned HTR5A inv ag 9, MOR-DOR inv ag 5, OPRM1-OPRD1 ag -1 and HTR5A ag ctr -3.
For COc1ccc(N/N=C(/N=Nc2nc(C)cc(=O)[nH]2)c2ccccc2)cc1 the results were HTR5A inv ag 8, MOR-DOR inv ag -3, OPRM1-OPRD1 ag 1 and HTR5A ag ctr -3.
COc1cc(/C=N/NC(=O)c2ccccc2O)ccc1OCC(=O)Nc1ccccc1 was read as HTR5A inv ag 18, MOR-DOR inv ag 17, OPRM1-OPRD1 ag -3 and HTR5A ag ctr 2.
For COc1ccc(CNC(=O)COC(=O)C2(C)CC2(Cl)Cl)cc1 (configuration not stated) the results were HTR5A inv ag -36, MOR-DOR inv ag 4, OPRM1-OPRD1 ag -1 and HTR5A ag ctr 13.
Screening CCOC(=O)c1c(-c2ccc(C)cc2)csc1NC(=S)NC(=O)c1ccccc1 returned HTR5A inv ag 21, MOR-DOR inv ag 3, OPRM1-OPRD1 ag -1 and HTR5A ag ctr 1.
`CCNC(=S)NNC(=O)CSc1nc2ccccc2[nH]1` gave HTR5A inv ag 31, MOR-DOR inv ag 26, OPRM1-OPRD1 ag -6 and HTR5A ag ctr -2.
N#Cc1ccc(Nc2nc(-c3ccc(O)cc3O)cs2)cc1C(F)(F)F was read as HTR5A inv ag -27, MOR-DOR inv ag -23, OPRM1-OPRD1 ag 4 and HTR5A ag ctr 13*.
`O=C(NCc1ccccc1Cl)c1ccc[nH]1` gave HTR5A inv ag 1, MOR-DOR inv ag 7, OPRM1-OPRD1 ag -1 and HTR5A ag ctr 13*.
Screening COC(=O)c1cccc(NC(=O)CCNC(=O)c2ccco2)c1 returned HTR5A inv ag -29, MOR-DOR inv ag -16, OPRM1-OPRD1 ag 3 and HTR5A ag ctr 13*.
Cn1c(=O)c([N+](=O)[O-])c(Cl)c2ccccc21 was read as HTR5A inv ag 13, MOR-DOR inv ag 37*, OPRM1-OPRD1 ag -8 and HTR5A ag ctr -5.
